High-throughput results from PubChem BioAssay.
The list is not random: actives were taken first. Their share in the collection is about 5.7%.
NPSR antag: antagonists of human neuropeptide S receptor cAMP signaling; CHO-NPSR cells, cAMP TR-FRET, antagonist mode; Potency, µM (titrated, usually from 38.3 µM), without a hit: at the top dose activity change, negative = inhibition, most hits filed as inhibitors; actives 1% (n = 220,000); also: nearly all actives have a fitted effect of over 50% in size
Target sequence (Q6W5P4 whole entry, looked up): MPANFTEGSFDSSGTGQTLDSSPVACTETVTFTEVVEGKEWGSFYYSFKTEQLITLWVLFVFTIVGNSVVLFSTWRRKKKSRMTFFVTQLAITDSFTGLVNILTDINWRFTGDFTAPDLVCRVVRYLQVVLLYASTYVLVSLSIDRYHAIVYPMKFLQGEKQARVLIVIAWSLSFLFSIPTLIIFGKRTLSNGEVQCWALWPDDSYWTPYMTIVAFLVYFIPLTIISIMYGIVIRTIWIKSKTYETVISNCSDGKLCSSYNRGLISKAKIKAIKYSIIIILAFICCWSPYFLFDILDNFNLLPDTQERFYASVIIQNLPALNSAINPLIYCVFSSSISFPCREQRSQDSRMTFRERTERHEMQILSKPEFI
RORgamma inh: blocks mouse ROR gamma transcriptional activity; P51450; AID 2551; Potency, µM (top dose mostly 53.6 µM), for inactives: at the highest dose activity change, negative = inhibition, usual class: inhibitors; actives 5.4% (n = 310,000); Drosophila S2 Gal4-RORgamma UAS-luciferase reporter, 20 h; also: nearly all actives have a fitted effect of over 60% in size
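Schneider cells (Drosophila), stable Gal4 DBD–ROR gamma + UAS-luc; 1 hr cmpd preincubation; Cu2+ induction 700 uM final; 20 hr ambient; luminescence.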
Gal4-VP16 FLuc: Gal4-VP16 reporter inhibition counter-screen. Drosophila S2 Gal4-VP16 UAS-luciferase, luminescence, 20 h. Potency, µM (highest dose often 53.6 µM), inactives show top-dose activity, negative = inhibition, usual class: inhibitors. actives 3.5% (n = 310,000);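 also: Gal4-VP16 expression switched on by copper sulfate through the metallothionein promoter; nearly all actives have a fitted effect of over 50% in size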
B2AR arrestin: agonists driving beta-arrestin recruitment to human beta2-adrenergic receptor. beta-arrestin recruitment to beta2AR, cell-based reporter. Potency, µM (top dose mostly 46.1 µM), for inactives: top-dose activation, hits mostly activators. actives 0.02% (n = 330,000). AID 492947;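 also: 0% = DMSO controls and full agonism = EC100 isoproterenol or metaproterenol; nearly all actives have a fitted effect of over 65% in size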
Active calls of the source: *; [ ] = another dose, or the depositor's remark. Calls follow the shape of the dose curve; as a rule, active = well fitted curve in the direction sought with a large enough effect; inconclusive = small, poorly fitted or top-dose-only effect, or another doubt; inactive = no such curve, though single readings can be large; an effect the other way counts as inactive or inconclusive. Unless noted, % is scaled to controls: 0 for no effect and ±100 for the full control effect; potency is read from the fitted curve at half-maximal effect.

For Cc1ccc(NC2=Nc3ccccc3CC2)cc1 the results were NPSR antag -11%[46.1 µM], RORgamma inh 11µM*, Gal4-VP16 FLuc inconclusive and B2AR arrestin 0%.
Cc1cc(C(=O)Nc2nc3c(C)cccc3s2)c(C)o1 was read as NPSR antag -4%[46.1 µM], RORgamma inh inconclusive, Gal4-VP16 FLuc inconclusive and B2AR arrestin 0%.
CC1(N)CCC(C(C)(C)N)CC1 (stereo not drawn) was read as RORgamma inh 8% and Gal4-VP16 FLuc 7%.
`Cc1ccc(CCC(=O)Nc2ncc(Cc3cccc(Cl)c3Cl)s2)o1` gave NPSR antag inconclusive, RORgamma inh 35µM*, Gal4-VP16 FLuc inconclusive and B2AR arrestin -1%.
For N#Cc1ccc(S(=O)(=O)N2CCC(C(=O)N3CCN(Cc4ccc5c(c4)OCO5)CC3)CC2)cc1 the results were B2AR arrestin -1%.
CN(C)CCCNc1cc(C(C)(C)C)nc2c(-c3ccc(Cl)cc3)cnn12 was read as NPSR antag inconclusive, RORgamma inh 2µM*, Gal4-VP16 FLuc 14µM* and B2AR arrestin -1%.
COC(=O)C/C=C\[C@@H](C)[C@@H](/C=N\OCC[C@H]1C=C[C@H](OC(C)=O)[C@@H](COC(C)=O)O1)NS(=O)(=O)c1ccc(C)cc1 was read as RORgamma inh 1%[10 µM] and Gal4-VP16 FLuc -5%[10 µM].
`Cc1cccc(NC(=O)c2ccc(NCCc3ccccc3)c([N+](=O)[O-])c2)c1` gave NPSR antag 15%, RORgamma inh inconclusive, Gal4-VP16 FLuc -8% and B2AR arrestin 0%.
Screening CCCOc1ccc([N+](=O)[O-])cc1C1NC(=S)NC(c2ccccc2)=C1C(=O)OCC (stereo not drawn) returned NPSR antag -29%[46.1 µM], RORgamma inh 6.3µM*, Gal4-VP16 FLuc 20µM* and B2AR arrestin -1%.
CC1(C)C2CCC1(CS(=O)(=O)Nc1ccc(S(=O)(=O)N3CCCCC3)cc1)C(=O)C2 (stereo not drawn) was read as NPSR antag -11%, RORgamma inh inconclusive, Gal4-VP16 FLuc -10% and B2AR arrestin 2%.
For O=CN/N=C/c1c(O)ccc2ccccc12 the results were NPSR antag -3%, RORgamma inh 0.79µM*, Gal4-VP16 FLuc 2.8µM* and B2AR arrestin -1%.
CC1(C)C=Cc2c(cc3occ(-c4ccc5c(c4)OCO5)c(=O)c3c2O)O1 was read as RORgamma inh 0% and Gal4-VP16 FLuc -13%.
COc1ccc(Br)cc1/C=N/n1c(-c2ccccc2)n[nH]c1=S was read as RORgamma inh inconclusive, Gal4-VP16 FLuc -20% and B2AR arrestin 1%.
For Cc1sc2ncnc(NCc3ccccc3)c2c1C the results were NPSR antag -10%[46.1 µM], RORgamma inh -26%, Gal4-VP16 FLuc 18µM* and B2AR arrestin -1%.
For COc1cccc(/C=N/n2c(CO)nc3ccccc32)c1OC the results were NPSR antag -17%[46.1 µM], RORgamma inh 3%, Gal4-VP16 FLuc 8% and B2AR arrestin 0%.
`CCOC(=O)CSc1nnc(-c2ccccc2NC(=O)c2ccccc2)o1` gave NPSR antag -9%[46.1 µM], RORgamma inh -10%, Gal4-VP16 FLuc -7% and B2AR arrestin 0%.
Screening S=C(NCc1ccco1)Nc1cccc(Cl)c1Cl returned NPSR antag 0%, RORgamma inh -104%, Gal4-VP16 FLuc -18% and B2AR arrestin 0%.
For CC(=O)Oc1cc2c(cc1Cl)C(c1cccs1)CC1(CC(C)(C)NC(=S)N1)O2 (stereo not drawn) the results were NPSR antag 27%, RORgamma inh 10µM*, Gal4-VP16 FLuc inconclusive and B2AR arrestin 0%.
Screening Cc1nc2nc(-c3ccccc3)cn2nc1C returned NPSR antag 4%[46.1 µM], RORgamma inh 10µM* and Gal4-VP16 FLuc inconclusive.
`CC(C)(C)OC(=O)N1CCC(NC(=O)c2nc[nH]c2C(=O)NCC(=O)OCc2ccccc2)CC1` gave RORgamma inh inconclusive, Gal4-VP16 FLuc -13% and B2AR arrestin -1%.
Screening COc1ccccc1C1C2=C(N=C3SCC(=O)N31)c1ccccc1CC2 (stereo not drawn) returned NPSR antag -1%[46.1 µM], RORgamma inh 11µM*, Gal4-VP16 FLuc -9% and B2AR arrestin 0%.
Screening CC(C)Cn1c(SCC(=O)Nc2cccc(S(N)(=O)=O)c2)nc2ccccc2c1=O returned NPSR antag -36%, RORgamma inh 10µM*, Gal4-VP16 FLuc -9% and B2AR arrestin 0%.
Screening CN1C/C(=C/c2cccnc2)C(=O)/C(=C/c2cccnc2)C1 returned NPSR antag -10%, RORgamma inh 5.6µM*, Gal4-VP16 FLuc 2.8µM* and B2AR arrestin 0%.
`Cc1ccc(CNc2nc3ccccc3n2C)cc1` gave RORgamma inh 10µM*, Gal4-VP16 FLuc inconclusive and B2AR arrestin 0%.
Screening CC(/C=N/n1c(-c2ccncc2)n[nH]c1=S)=C\c1ccco1 returned NPSR antag -35%, RORgamma inh -40%, Gal4-VP16 FLuc 5% and B2AR arrestin 0%.
`CCOC(=O)CNC(=O)Nc1nnc(-c2ccc(OCC)cc2)o1` gave NPSR antag -6%[46.1 µM], RORgamma inh 3.2µM*, Gal4-VP16 FLuc 5.6µM* and B2AR arrestin 0%.
`O=C(NS(=O)(=O)Nc1ccccc1)C1=C(N2CCCC2)COC1=O` gave B2AR arrestin 0%.
`CCOc1ccc(Cc2n[nH]c(=S)n2Cc2ccccc2)cc1` gave NPSR antag -31%, RORgamma inh 4.5µM*, Gal4-VP16 FLuc -21% and B2AR arrestin 0%.
O=C(Nc1nnc(C2CC2)s1)C1Cc2ccccc2CN1S(=O)(=O)c1cccs1 (stereo not drawn) was read as NPSR antag -23%[46.1 µM], RORgamma inh 1.4µM*, Gal4-VP16 FLuc inconclusive and B2AR arrestin 0%.
Screening O=c1cnc2cncnc2n1Cc1ccccc1 returned RORgamma inh 18% and Gal4-VP16 FLuc 0%.
CC1CCN(C2=NC(=O)/C(=C/c3ccccc3F)S2)CC1 was read as RORgamma inh -18%, Gal4-VP16 FLuc 1% and B2AR arrestin 0%.
Screening O=C(O)c1ccc2c(c1)C(=O)N(N1C(=O)c3ccccc3C1=O)C2=O returned NPSR antag 8%, RORgamma inh 29%, Gal4-VP16 FLuc -3% and B2AR arrestin 0%.
CN(C)CCCN(C(=O)c1ccc(S(=O)(=O)N2CCc3ccccc3C2)cc1)c1nc2c(F)cccc2s1 was read as RORgamma inh 4.5µM*, Gal4-VP16 FLuc -24% and B2AR arrestin 0%.
`CN(C)c1cccc(C(=O)Nc2cccc(S(=O)(=O)NC3=NCCC3)c2)c1` gave RORgamma inh 0%, Gal4-VP16 FLuc 23% and B2AR arrestin 0%.
`COCCn1c(SCC(=O)Nc2ccccc2OC)nc2ccccc2c1=O` gave RORgamma inh inconclusive, Gal4-VP16 FLuc 2% and B2AR arrestin -1%.
COCCN(C(=O)C1=COCCO1)c1c(N)n(CC(C)C)c(=O)[nH]c1=O was read as B2AR arrestin -1%.
`COc1ccc(S(=O)(=O)N2CCC(C)CC2)cc1OC` gave RORgamma inh 1%, Gal4-VP16 FLuc -7% and B2AR arrestin -1%.
`COc1ccc(NC(=O)CN2C(=O)COc3ccc(S(=O)(=O)N4CCCCCC4)cc32)cc1` gave RORgamma inh 21%, Gal4-VP16 FLuc 6% and B2AR arrestin 0%.
